AHR act: activates the human aryl hydrocarbon receptor; AHR-responsive luciferase reporter cells, luminescence; activation, % at 5 µM; 320,000 tested, 2.5% active; AID 2796; in the data active = activation above about 47%
Target sequence (P35869 whole entry, looked up): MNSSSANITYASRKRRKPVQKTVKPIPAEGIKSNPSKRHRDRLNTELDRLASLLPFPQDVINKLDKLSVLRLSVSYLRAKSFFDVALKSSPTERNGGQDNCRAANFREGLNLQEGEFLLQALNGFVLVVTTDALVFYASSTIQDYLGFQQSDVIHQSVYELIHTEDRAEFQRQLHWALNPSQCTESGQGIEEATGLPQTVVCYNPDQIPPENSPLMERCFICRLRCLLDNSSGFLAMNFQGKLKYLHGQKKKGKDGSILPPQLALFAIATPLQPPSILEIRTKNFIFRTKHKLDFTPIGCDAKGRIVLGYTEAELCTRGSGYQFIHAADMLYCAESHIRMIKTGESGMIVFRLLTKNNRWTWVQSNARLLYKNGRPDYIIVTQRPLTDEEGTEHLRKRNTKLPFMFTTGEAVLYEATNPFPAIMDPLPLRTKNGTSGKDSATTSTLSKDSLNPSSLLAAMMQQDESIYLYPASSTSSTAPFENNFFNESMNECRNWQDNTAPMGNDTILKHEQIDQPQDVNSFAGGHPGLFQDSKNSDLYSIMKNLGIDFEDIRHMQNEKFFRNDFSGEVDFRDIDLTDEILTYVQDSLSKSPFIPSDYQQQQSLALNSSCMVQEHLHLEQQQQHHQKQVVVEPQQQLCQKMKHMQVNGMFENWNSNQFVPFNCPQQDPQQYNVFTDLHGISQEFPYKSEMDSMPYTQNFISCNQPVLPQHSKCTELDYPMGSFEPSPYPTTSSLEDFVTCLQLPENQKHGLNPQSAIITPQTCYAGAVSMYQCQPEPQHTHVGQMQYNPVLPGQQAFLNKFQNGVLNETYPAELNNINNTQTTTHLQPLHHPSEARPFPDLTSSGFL
FXN GAA850 act: activators of GAA850 frataxin (FXN) promoter; HEK293 lucGAA850 FXN promoter luciferase reporter, 24 h; percent of 10 µM SAHA response; activation, % at 6 µM; 360,000 tested, 0.56% active; AID 540364;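 active = activation above the average of all compounds screened plus 3 SD, cutoff fixed separately per campaign, cut at about 7.5% in these data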
HSF1 inh: HSF1 inhibition. NIH3T3-HGL HSE-luciferase, MG132-induced, luminescence 8 h; stronger effect = lower value. activity change, negative = inhibition, % at 7.5 µM (by protocol). 300,000 tested, 0.77% active. AID 2098;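 active = more than half of replicate wells show activity change below -50%, luminescence cut by over half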;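 note: luciferase reports HSF-1 transcriptional activity via heat shock element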
HSF-1 act: increases HSF-1 driven luciferase reporter signal | NIH3T3-HGL HSF-1 luciferase reporter, MG132, 8 h; 100% = twice DMSO control signal | activation, % at 9 µM | 300,000 tested, 1.7% active | AID 504408;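 active = mean replicate activation of at least 50% with a set share of replicates each reaching 50%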
DAX1 inh: inhibits human nuclear receptor DAX1; P51843; HEK293 Gal4-DAX1 luciferase reporter, luminescence; inhibition, % at 6.75 µM; 340,000 tested, 0.99% active;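 active = inhibition above the mean over all tested compounds plus 3 SD, cut at about 4.2% in these data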;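 note: inhibition shows as a rise in luminescence from relieved DAX1 repression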
Of the large screens only hits and unclear results are named; the others gave an inactive call. Hits are enriched below; roughly 5.4% of the tested compounds scored in any of these assays.

O=C(N/N=C/c1ccc(Cl)c([N+](=O)[O-])c1)c1cc(-c2ccc3c4c(cccc24)CC3)n[nH]1	none
O=C(O)c1cc(N=Nc2c(O)ccc3ccccc23)cc(C(=O)O)c1	none (no result: AHR act, HSF1 inh, HSF-1 act)
O=c1c2c(nc3n1CCCCC3)-c1ccccc1CC21CCCC1	none
Cn1nc(Cc2n[nH]c(=S)n2C)c2ccccc2c1=O	none
NCCc1nnc(SCc2ccc(F)cc2)o1	HSF-1 act 64
O=C(N/N=C/c1cccnc1)c1cc(C2CC2)nc2ccccc12	AHR act 48
CCCCNC(=O)Nc1nc2ccccc2s1	DAX1 inh 8.8
Cc1cc(NCCN2CCOCC2)n2c(nc3ccccc32)c1C#N	none
Fc1cccc(-c2cc3nc4c(c(NCc5ccco5)n3n2)CCCC4)c1	none
C(=N\Nc1ncnc2ccccc12)/c1ccccc1	none
CCc1c(C)nc(SCC(=O)c2cccs2)c(C#N)c1C	AHR act 94 (no result: HSF1 inh, HSF-1 act)
O=C(NCCCn1ccnc1)c1cc(-c2cccc(O)c2)on1	DAX1 inh 4.7
Cc1cccc(NC(=O)CCS(=O)(=O)c2ccc(Cl)cc2)c1	none
Cc1cccc(-c2c3c(=O)n(C)c(=O)n(C)c3c3cccnn23)c1	AHR act 60
Cc1[nH]c(=O)[nH]c(=O)c1/C=N/NC(=O)[C@H](C)N	DAX1 inh 5.7
CC(=O)Nc1ccc(S(=O)(=O)NCCCN2CCN(Cc3ccccc3)CC2)cc1Cl	none
O=C(Nc1nc2c(Cl)c(Cl)ccc2s1)C1CC1	AHR act 48
Cc1cccc(/C=N/NC(=O)CN2CCCCCCC2)c1	HSF1 inh -76
Cc1cccc(OCC(=O)O/N=C(\N)c2ccncc2)c1	none
CN(C)c1ccc(/C=C2/NC(=O)NC2=O)cc1	AHR act 108
CN(C)c1ccc(NC(=O)Nc2ccc3c(c2)nnn3C)cc1	DAX1 inh 6.5
CC(C)=CC(=O)Nc1c(C)cc(C)cc1Cl	DAX1 inh 4.6
CCCn1c(=N)n(CC(=O)c2ccc([N+](=O)[O-])cc2)c2ccccc21	none
COc1ccc(/C=N/n2c(=O)[nH]c3c([nH]c4ccc(Br)cc43)c2=O)cc1CN1CCOCC1	AHR act 56
O=C(Nc1ccccc1Cl)c1ccc(-c2ccccn2)s1	HSF-1 act 67.7, DAX1 inh 5.0
Cc1noc(C)c1CSc1nc2sc(C)c(C)c2c(=O)n1-c1ccccc1	none
CC(=O)Nc1ccccc1NC(=O)C(F)(F)F	none
S=c1[nH]c(-c2ccccc2)cn1/N=C/c1cccc2ccccc12	AHR act 99.0
CCOc1ccccc1N(CC(=O)N1CCCC1)S(C)(=O)=O	none
COCCCNC(=O)c1ccccc1Oc1ccccc1	none
COC(=O)CN1C(=O)Nc2ccc(C)cc2C1c1ccccc1 (centres undefined)	HSF1 inh -70
COc1ccc(NC(=S)NNC(=O)c2ccccc2OC(F)F)cc1	AHR act 118
CC(=O)N1CCN(S(=O)(=O)c2cccc(C(=O)NC3CCCC(C)C3C)c2)CC1 (centres undefined)	none (no result: AHR act, HSF1 inh, HSF-1 act)
CC(C)(C)C(=O)Nc1ccc(N=Nc2ccccc2)cc1	HSF1 inh -78
CCOC(=O)Cc1csc(SCC(=O)Nc2cccc(C#N)c2)n1	none
CCOC(=O)CNC(=O)CSc1ncnc2c1nnn2-c1ccc(F)cc1	HSF-1 act 95
COc1ccc(CN(C)CC2CCCN(CCc3ccc(F)cc3)C2)cc1OC (centres undefined)	none (no result: AHR act)
COc1ccccc1NC(=O)c1oc2ccccc2c1NC(=O)C1CC1	AHR act 64
COc1cc(C(=O)NCCN2CCN(C(=O)c3cc(OC)c(OC)c(OC)c3)CC2)cc(OC)c1OC	none
C[C@]12CCC[C@H](O1)c1c(cc3c(c1O)C(=O)c1c(O)cc(O)cc1C3=O)O2	DAX1 inh 5.1
COc1ccc([C@@H]2[C@@H]3C(=O)N(C(C)(C)C)C(=O)[C@@H]3[C@]3(Cc4ccc(Cl)cc4)C(=O)N(c4ccc(C)cc4)C(=O)N23)cc1	none
Cc1ccc2cc3cc(C(=O)NCc4ccco4)oc3nc2c1	HSF-1 act 64
COc1ccc(/C=C/C(=O)Oc2ccc(C=O)cc2OC)cc1	none
COc1cc2cc(Oc3ccc4ccc(=O)oc4c3)c(=O)oc2cc1OC(C)=O	DAX1 inh 9.8
CC(=O)Nc1ccc(S(=O)(=O)NCc2csc(C)n2)cc1	HSF1 inh -87
COc1ccccc1NC(=O)C(C)OC(=O)C1COc2ccccc2O1 (centres undefined)	none (no result: HSF1 inh, HSF-1 act)
Cc1c(C#N)c(O)n(CCO)c(=O)c1N=Nc1ccc(S(N)(=O)=O)cc1	none
COc1ccc2cc(Br)ccc2c1CC(=O)N(C)C	none
CCCCN(C(=O)/C=C/c1ccco1)c1c(N)n(CCC)c(=O)[nH]c1=O	HSF-1 act 76
Cc1ccc(C)c2sc(N3CCN(C(=O)c4ccc([N+](=O)[O-])o4)CC3)nc12	none
O=C(N/N=C/c1ccc([N+](=O)[O-])cc1)c1cccs1	none (no result: DAX1 inh)
COc1ccc(Oc2cn[nH]c2-c2ccc(OCC(=O)NN)cc2O)cc1	AHR act 58
COc1ccc2c(c1)c1nnc(SCC(=O)N3C(C)CCCC3C)nc1n2C (centres undefined)	AHR act 50
CC(NCCc1ccc(S(N)(=O)=O)cc1)C(=O)NCCc1ccc(F)cc1 (centres undefined)	DAX1 inh 5.1
COC(=O)C(C)N(C(=O)c1ccc(Cl)cc1)c1c(C)cccc1C (centres undefined)	none
O=C(C1=C[C@@H](c2ccc(Br)cc2)C[C@@H](OCCCCO)O1)N1CCN(Cc2ccc3c(c2)OCO3)CC1	none
CC(C)(C)c1ccc(C(=O)CC(Sc2ccc(Cl)cc2)C(=O)O)cc1 (centres undefined)	HSF-1 act 56
CCOc1ccc(Br)cc1C(=O)N/N=C/c1ccccn1	none
COc1ccc(C2c3ccc4ccccc4c3Oc3ncn(CCCO)c(=N)c32)cc1OC (centres undefined)	DAX1 inh 4.8
COc1ccc(C)cc1Nc1cc(C)nc2ncnn12	none
O=C(O)c1ccc(-n2nnnc2Oc2ccccc2C(=O)N2CCOCC2)cc1	DAX1 inh 4.9
CCNC(=O)Nc1ccc(-n2nc(C)c(C(=O)OCC)c2C)nc1	DAX1 inh 4.8
CC(=O)Nc1ccc(NC(=O)c2nc(S(=O)(=O)Cc3ccccc3)ncc2Cl)cc1	HSF1 inh -94
Nc1ncnc2oc(-c3ccco3)c(-c3ccco3)c12	HSF1 inh -53
COc1ccccc1NC(=O)c1cc2ccccc2o1	AHR act 74
Cc1cc(NC(=O)CCl)n(-c2nc3ccccc3s2)n1	none
Cn1c(SCC(=O)Nc2ccc(C(N)=O)cc2)nnc1-c1cccs1	none
